“And” between values parts separate entries of the source, which are not always exact repeats. Identical values can stand only once. Inconclusive results are not listed. Entries that show only a call come without a potency. The source holds several records for some structures; these can differ, active in one and inactive in another. The source made the active and inactive calls. Calls come from the whole dose curve; as a rule, active = well fitted inhibition curve with a large enough effect; inconclusive = small, poorly fitted or top-dose-only effect; inactive = no such curve, though single readings can be large or run the other way.
Potency is the fitted concentration of half-maximal effect.

A short description of this experiment: qHTS assay for measurement of the activity of small molecule inhibitors on Zika virus induced Caspase-3 activity in human iPSC derived neural progenitor cells (hNPCs) (AID 1224857). Note: nearly all actives have a fitted effect of over 65% in size. The settings on record: hNPCs ZIKV-induced caspase-3/7, Caspase-Glo luminescence, 6 h; series mostly up to 45.7 µM. The text has this:
National Center for Advancing Translational Sciences [NCATS]
Johns Hopkins University School of Medicine
Increase in the Caspase-3 activity indicates an activation of apoptosis cell death pathway caused by Zika virus infection in certain types of neuronal cells including human neural progenitor cells (hNPCs), astrocytes, and astrocytoma cell line (SNB-19). This cell-based caspase-3 activity assay measures the increased caspase-3 activity in the human iPSC derived neural progenitor cells (hNPCs) after a 6-hour Zika virus infection with a luminescence readout. A decrease in the luminescence signal in this assay by small molecule treatment indicates an inhibitory effect of that small molecule on the Zika virus induced caspase-3 activity that may correlate with its effect on reduction of Zika virus caused cell death.
The medium for hNPCs consists of DMEM/F12, N2 supplement (ThermoFisher, Cat.# 17502048), NEAA (ThermoFisher, Cat. # 11140050), 2 ug/ml heparin, 2 uM cyclopamine, and B27 (ThermoFisher, Cat. # 17504044). A Caspase-Glo 3/7 assay kit (catalog number G8092; Promega, Madison, WI) was used to detect caspase-3 activity induced by Zika virus infection in human cells. The reagent mixture was reconstituted as described in the protocol from the manufacturer. Polystyrene tissue culture treated and PDL coated white plates were obtained from Greiner Bio-One (Monroe, NC). Cells were seeded in 384- or 1536-well assay plates and cultured at 37 C with 5% CO2 for 16 to 20 hours. The typical cell seeding density in the 1536-well plate assay is 350 cells/well in 3 ul medium for hNPCs in tissue culture treated plates. Compounds were added to cells and incubated for one hour before addition of ZIKV solution to cells (2 FFU/cell). After incubation at 37 C with 5% CO2 for 6 hours, the reagent mixture of Caspase-Glo 3/7 assay kit was added to each well, followed by incubation at room temperature for 30 minutes. The luminescence intensity of the assay plates was measured using a ViewLux plate reader (PerkinElmer). Data were normalized by using the cell-containing wells without ZIKV as a negative control (0% induction of caspase 3/7 activity) and wells containing ZIKV infected cells (Caspase-3 activity induced) as a positive control (100% induction of caspase 3 activity). The percentage inhibitions of the increased Caspase-3 activity by small molecule inhibitors were then calculated.
Background: In qHTS, concentration-response curves come from the screen itself.
With `CCOC(=O)c1ccc(C#Cc2ccc3c(c2)C(C)(C)CCS3)nc1`, the Potency entry is “inactive”.

In the case of `COc1ccc2c(c1)c(CC(=O)OCC(=O)O)c(C)n2C(=O)c1ccc(Cl)cc1`, the Potency entry is “inactive”.

As to `C[C@@H]1CN(c2c(F)c(N)c3c(=O)c(C(=O)O)cn(C4CC4)c3c2F)C[C@H](C)N1`, the Potency result was “inactive”.

As to `COc1cc(NCc2ccc3nc(N)nc(N)c3c2C)cc(OC)c1OC`, the Potency result is “inactive”.

On to `O=C(O)CSCC(=O)NC1CCSC1=O` (stereo not given), for which the Potency entry was “inactive”.

Take `CC(=O)[C@H]1CC[C@H]2[C@@H]3CCC4=CC(=O)CC[C@]4(C)[C@H]3CC[C@]12C`: the Potency entry is “inactive”.

In the case of `O=C(N[C@H](CO)[C@H](O)c1ccc([N+](=O)[O-])cc1)C(Cl)Cl`, the Potency entry was “inactive”.

In the case of `CC(C(=O)O)c1ccc2c(c1)CC(=O)c1ccccc1S2` (stereo not given), the Potency entry was “inactive”.

As to `NC(=O)c1cccc(N)c1`, the Potency entry was “inactive”.

For `COC(c1ccccc1)(c1ccccc1)[C@H](Oc1nc(C)cc(C)n1)C(=O)O`, the Potency result is “inactive”.

As to `C[C@@H](NCCCc1cccc(C(F)(F)F)c1)c1cccc2ccccc12`, the Potency result is “inactive”.

Consider `N=C(N)c1ccc(OCCCCCOc2ccc(C(=N)N)cc2)cc1`, for which the Potency result was “inactive”.

For the compound `Cn1c(=O)c2c(ncn2CC(O)CO)n(C)c1=O` (stereo not given), the Potency result was “inactive”.

`CC(C)Cn1cnc2c(N)nc3ccccc3c21`: the Potency entry was “inactive”.

Consider `NS(=O)(=O)c1cc2c(cc1Cl)NC(C(Cl)Cl)NS2(=O)=O` (stereo not given), for which the Potency result was “inactive”.

As to `COc1ncnc(NS(=O)(=O)c2ccc(N)cc2)c1OC`, the Potency result was “inactive”.

Consider `CC1=CC(=O)c2ccccc2C1=O`, for which the Potency result was “inactive”.

In the case of `OCc1ccc(-c2nn(Cc3ccccc3)c3ccccc23)o1`, the Potency entry is “inactive”.

Take `Cc1ncc([N+](=O)[O-])n1CCO`: the Potency entry is “inactive”.

In the case of `CCc1cc(C(N)=S)ccn1`, the Potency result is “inactive”.

As for `CC(C)C1CCC(C(=O)N[C@H](Cc2ccccc2)C(=O)O)CC1` (stereo not given in full), the Potency entry is “inactive”.

Regarding `CNCC[C@H](Oc1cccc2ccccc12)c1cccs1`, the Potency entry is “inactive and 23.5 µM (active)”.

As to `Cc1onc(-c2ccccc2Cl)c1C(=O)N[C@@H]1C(=O)N2[C@@H]1SC(C)(C)[C@@H]2C(=O)O`, the Potency entry was “inactive”.

Regarding `CCCCCCNC(=O)n1cc(F)c(=O)[nH]c1=O`, the Potency result was “inactive”.

Regarding `CC(C)(Sc1cc(C(C)(C)C)c(O)c(C(C)(C)C)c1)Sc1cc(C(C)(C)C)c(O)c(C(C)(C)C)c1`, the Potency entry is “inactive”.

Take `CN1CCN(c2c(F)cc3c(=O)c(C(=O)O)cn(CCF)c3c2F)CC1`: the Potency result is “inactive”.

On to `CC(C)OC(=O)OCOP(=O)(CO[C@H](C)Cn1cnc2c(N)ncnc21)OCOC(=O)OC(C)C`, for which the Potency entry is “inactive”.

In the case of `CCN(C)C(=O)Oc1cccc([C@H](C)N(C)C)c1`, the Potency result was “inactive”.

As to `C[C@]12C=CC(=O)C=C1CC[C@@H]1[C@@H]2C(=O)C[C@@]2(C)[C@H]1CC[C@]2(O)C(=O)CO`, the Potency entry was “inactive”.

As for `CC[C@H](C)C(=O)O[C@H]1C[C@@H](C)C=C2C=C[C@H](C)[C@H](CC[C@@H]3C[C@@H](O)CC(=O)O3)[C@H]21`, the Potency result is “inactive”.

`CN(C)CCc1c[nH]c2ccc(C[C@H]3COC(=O)N3)cc12`: the Potency result was “inactive”.

Regarding `Cc1nnc(NS(=O)(=O)c2ccc(N)cc2)s1`, the Potency entry is “inactive”.

In the case of `COc1ccc(-c2ccc3cc(C(=O)O)ccc3c2)cc1C12CC3CC(CC(C3)C1)C2`, the Potency entry was “inactive”.

Take `CCC(C)(C)c1ccc(CC(C)CN2C[C@@H](C)O[C@@H](C)C2)cc1` (stereo not given in full): the Potency entry is “inactive”.

`CO[C@@]12[C@H](COC(N)=O)C3=C(C(=O)C(C)=C(N)C3=O)N1C[C@@H]1N[C@@H]12`: the Potency entry was “inactive”.

For `COc1cc(NS(=O)(=O)c2ccc(N)cc2)nc(OC)n1`, the Potency result was “inactive”.

Regarding `S=P(N1CC1)(N1CC1)N1CC1`, the Potency result is “inactive”.

`CNC1CCCN(c2c(F)cc3c(=O)c(C(=O)O)cn(C4CC4)c3c2OC)C1` (stereo not given): the Potency entry was “inactive”.

For the compound `CC(N)C12CC3CC(CC(C3)C1)C2` (stereo not given), the Potency entry was “inactive”.

In the case of `Cn1nnc2c(C(N)=O)ncn2c1=O`, the Potency result was “inactive”.

The values are drawn from PubChem BioAssay (NCATS).
